Potency data for nine molecules are collected here from PubChem BioAssay AID1845224 (National Center for Advancing Translational Sciences (NCATS), 2023).

The structures appear in SMILES notation. Inconclusive results are not listed. A call without a number means that no potency is given here. Calls of active or inactive are those of the source. Calls follow the shape of the dose curve; as a rule, active = well fitted curve in the direction sought with a large enough effect; inconclusive = small, poorly fitted or top-dose-only effect, or another doubt; inactive = no such curve, though single readings can be large or run the other way.

This assay has as its system NanoLuc luciferase (engineered Oplophorus gracilirostris luciferase). The assay is described as follows: Confirmatory Nanoluciferase (NLuc) qHTS assay for identification of artifact compounds. The source says:
PI: Alexander Tropsha Ph.D. UNC Eshelman School of Pharmacy University of North Carolina, Chapel Hill, North Carolina Hits from high-throughput screening (HTS) of chemical libraries are often false positives due to their interference with the assay detection technology. In response to this problem, we generated the largest publicly available library of chemical liabilities and developed a free webtool to predict HTS artifacts, both of which are described herein. More specifically, we generated, curated, and integrated HTS datasets for thiol reactivity, redox activity, and luciferase (firefly and nano) activity. Using these curated datasets, we developed and validated several Quantitative Structure-Interference Relationship (QSIR) models to predict nuisance behavior. […] These models were employed for virtual profiling of the National Center for Advancing Translational Science's (NCATS) in-house library, and 256 compounds for each assay were selected for the experimental validation of nuisance behavior. The BA for these external predictions ranged from 58 to 78% for compounds within the applicability domains of the models. […] The models developed in this study, along with aggregation models previously developed by our group (SCAM Detective) were implemented in "Liability Predictor," an online tool which may be used as part of chemical library design or for triaging HTS hits. Both the models and the curated datasets are publicly available at https://liability.mml.unc.edu/.
PROTOCOL TABLE SEQUENCE No. (e.g., 1, 2, 3, etc.); PARAMETER (e.g., Cells, Incubation, Reagent, etc.); VALUE; DESCRIPTION. 1; Reagent; 2 uL; Nanoluciferase media. 2; Compounds and control; 16 nL; Kalypsis pin tool (Wako USA) equipped with a 1536-well pin head. 3; Incubation; 15 min. 4; Reagent; 2 uL; Luciferase enzyme. 5; Incubation; 5 min. 6; Detection; Luminescence, ViewLux microplate reader. NOTES (numbers refer to Sequence numbers above) 1. Medium was collected from the culture flasks of NLuc-expressing S16 cells (80% confluent) prior to cell plating, filtered through a 0.22um filter, and frozen at -20C prior to use. Media was diluted (1:55) and 2 uL was dispensed into all wells of a 1536-well assay plate (solid-bottom white plate; Greiner Bio One, Monroe, NC). 2. A Wako Pin-tool (Wako Automation, Richmond, VA) was used to transfer 16 nL of compounds (consisting of 7-plates in qHTS format, final concentration range 18.3 nM to 114 uM) or control Cilnidipine (final concentration range 623 nM to 80 uM). 3. 15 min. incubation at room temperature protected from light. 4. 2 uL of NLuc substrate (1:100 in Nano-Glo luciferase buffer; Nano-Glo luminescence assay, Promega, Madison, WI) was dispensed for a final assay volume of 4 uL. 5. Plates were centrifuged (121xg, 15 seconds) and incubated for 5 minutes. 6. Samples were read for luminescence on a ViewLux CCD imager (PerkinElmer). Data were normalized to no-enzyme (0% activity) and no-inhibitor (DMSO; 100%) controls and the resulting percent inhibition data were fitted to a 4-parameter Hill equation using NCATS in-house software.
Potency is read from the fitted curve at half-maximal effect.

`CC1=C[C@H]2[C@]3(O)C(C=C(CO)C[C@]2(O)C1=O)[C@@H]1C(C)(C)[C@]1(O)[C@H](O)[C@H]3C` (some centres undefined): the Potency result was “inactive”.
Consider `C[C@H]1CC[C@@H]2[C@@H](C)[C@H]3C(CC4C5CC=C6CC(O[C@@H]7O[C@H](CO)C(O[C@@H]8O[C@@H](C)[C@H](O)[C@@H](O)[C@H]8O)[C@H](O)[C@H]7O[C@@H]7O[C@@H](C)[C@H](O)[C@@H](O)[C@H]7O)CC[C@]6(C)C5CC[C@@]43C)N2C1` (some centres undefined), for which the Potency entry is “inactive”.
With `C[C@@H]1C[C@@H]2[C@H]([C@H]3C=C(COC(=O)c4ccccc4)[C@@H](O)[C@]4(O)[C@@H](O)C(OC(=O)c5ccccc5)=C[C@@]14C3=O)C2(C)C`, the Potency result is “inactive”.
The same measure for `CC(=O)O[C@H]1[C@H]2[C@@H](OC(=O)Cc3ccccc3)[C@@H](C)C[C@]2(OC(C)=O)C(=O)/C(C)=C/[C@@H]2[C@H](CC[C@@]13CO3)C2(C)C`: “inactive”; for `O=P1(N(CCCl)CCCl)NC(OO)CCO1` (centres undefined): “inactive”; for `CC(C)(O)[C@@H]1[C@H]2OC(=O)[C@@H]1[C@]1(O)C[C@H]3O[C@]34C(=O)O[C@H]2[C@]14C`: “inactive”.
Take `COc1cc(=O)n2c(c1C(=O)N(C)Cc1nonc1C)CCN(C(=O)C1C(C)(C)C1(C)C)CC2`: the Potency entry is “inactive”.
The same measure for `COc1cccc2c1C(=O)c1c(O)c3c(c(O)c1C2=O)CC(O)(C(C)=O)CC3OC1CC(NCc2ccc(CNC3CC(OC4CC(O)(C(C)=O)Cc5c(O)c6c(c(O)c54)C(=O)c4c(OC)cccc4C6=O)OC(C)C3O)cc2)C(O)C(C)O1` (centres undefined): 15.4 µM (active); for `CC(=O)O[C@H]1C2[C@@H](OC(=O)Cc3ccccc3)[C@@H](C)C[C@]2(OC(C)=O)C(=O)/C(C)=C/[C@@H]2[C@H](CC[C@@]13CO3)C2(C)C` (some centres undefined): “inactive”.
